Data on 34 compounds can be found in ChEMBL document CHEMBL1961873, “Compounds: GSK PKIS; Assays: Nanosyn kinase panel” (2012).

Structures are written as SMILES.

For the first assay, the target named is T1, Serine/threonine-protein kinase Nek2 (Homo sapiens) (UniProt P51955).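 Also: reported values are mean percent inhibition of NEK2.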
T1 sequence (whole entry): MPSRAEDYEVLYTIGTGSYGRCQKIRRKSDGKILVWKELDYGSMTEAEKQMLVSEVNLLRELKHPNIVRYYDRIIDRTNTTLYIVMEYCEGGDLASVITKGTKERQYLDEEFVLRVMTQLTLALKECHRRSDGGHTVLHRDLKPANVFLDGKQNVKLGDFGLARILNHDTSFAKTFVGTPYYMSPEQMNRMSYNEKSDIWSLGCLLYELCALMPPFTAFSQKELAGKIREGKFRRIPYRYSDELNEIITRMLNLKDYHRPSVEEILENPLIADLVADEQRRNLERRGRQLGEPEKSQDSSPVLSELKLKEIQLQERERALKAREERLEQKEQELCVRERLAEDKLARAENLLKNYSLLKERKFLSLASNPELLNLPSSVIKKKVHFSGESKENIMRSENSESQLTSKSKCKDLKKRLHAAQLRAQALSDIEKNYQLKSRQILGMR
The following applies: at 1 µM.
The term inhibition denotes the relative decrease from the control value, in per cent. `Fc1ccc(-c2c(-c3ccncc3)nc3n2CCS3)cc1`: the inhibition stood at 2.6%.
Take `C/C(Nc1ccc(S(N)(=O)=O)cc1)=C1/C(=O)Nc2ccccc21`: the inhibition stood at 0.19%.
Still for that read-out and setting: the value for `C[C@@H](Oc1cc(-n2cnc3ccc(OC4CCN(C)CC4)cc32)sc1C(N)=O)c1ccccc1Cl` was 39.5%; that for `CCS(=O)(=O)c1ccc(OC)c(Nc2ncc(-c3ccccc3Cl)o2)c1` was 0.79%; that for `COc1cc(N2CCN(C(C)C)CC2)ccc1Nc1nc(Nc2ccc(F)cc2C(=O)NC[C@@H](O)CO)c2cc[nH]c2n1` was 5.19%.
Still for that read-out and setting: the value for `Cc1nnc(-c2ccc(C)c(-c3ccc(C(=O)NCc4ccc(Cl)cc4)cc3)c2)o1` was 3.25%.
Regarding `COc1ccc2ncn(-c3cc(O[C@H](C)c4ccccc4Cl)c(C(N)=O)s3)c2c1`, the inhibition was 10.3%.
The same measure, in the same setting: the value for `COc1cc(Nc2ncc3c(C)nc(-c4cccc(Oc5ccccc5)c4)n3n2)cc(OC)c1OC` was 31.6%; that for `CN(C)CCCNc1nccc(-c2c(-c3ccc(F)cc3)nn3cc(C(F)(F)F)ccc23)n1` was 1.49%.
The same measure, in the same setting: the value for `CS(=O)(=O)CCNCc1ccc(-c2ccc3ncnc(Nc4ccc(OCc5ccccc5)c(Br)c4)c3c2)o1` was 3.81%; that for `COc1cc2ncn(-c3cc(OCCc4ccccc4)c(C(N)=O)s3)c2cc1OC` was 4.49%.
Consider `O=C(NCC1CC1)c1ccc(-c2cccc(C(=O)NC3CC3)c2)cc1`, for which the inhibition is 1.96%.
In the case of `CN1CCN(CCCNc2nc3ccc(Oc4ccc(NC(=O)Nc5cc(C(F)(F)F)ccc5F)cc4)cc3[nH]2)CC1`, the inhibition is 0.01%.
On the same count and under the same terms, the value for `CN(C)c1ccc2c(c1)/C(=C/Nc1ccc(S(N)(=O)=O)cc1)C(=O)N2` was 3.05%.
In the case of `Clc1ccc(CNc2nccc(-c3cnn4ncccc34)n2)cc1`, the inhibition stood at 0.52%.
Still for that read-out and setting: the value for `COc1cccc(-n2cnc3c(N/N=C/c4ccncc4)ncnc32)c1` was -1.3%; that for `COc1ccc2cc(-c3c(-c4ccncc4)nc(-c4ccc([S+](C)[O-])cc4C)n3C)ccc2c1` (stereo not drawn) was -0.11%.
With `c1ccc(-c2n[nH]cc2-c2ccnc(-c3ccc(OCCN4CCOCC4)cc3)c2)nc1`, the inhibition is -2.74%.
The same measure, in the same setting: the value for `COc1cc2ncn(-c3cc(OCc4cccs4)c(C(N)=O)s3)c2cc1OC` was 15.3%; that for `CNC(=O)c1cncc(/C=C/c2c(C)cccc2C)c1` was -0.77%.
On to `COc1cc(C)c(N(C)C(=O)CN(C)C)cc1Nc1nc(Nc2cccc(F)c2C(N)=O)c2cc[nH]c2n1`, for which the inhibition amounted to 3.64%.
Take `C#Cc1cccc(Nc2ncnc3ccc(OCCCCNCCS(C)(=O)=O)cc23)c1`: the inhibition was 6.09%.
Regarding `COC(=O)Nc1nc2ccc(Sc3ccc(NC(=O)Nc4cc(C(F)(F)F)ccc4F)cc3)cc2[nH]1`, the inhibition was -0.82%.
Same read-out and setting: the value for `CCc1nccc2c1nc(-c1nonc1N)n2CC` was 0.31%; that for `COc1cc(Nc2ncc3c(C)nc(-c4cccc(C(F)(F)F)c4)n3n2)cc(OC)c1OC` was 37.5%.
On the same count and under the same terms, the value for `O=C1Nc2ccc(I)cc2C1=Cc1cc(Br)c(O)c(Br)c1` was 3.15%.
On to `COc1cc2ncn(-c3cc(OCc4ccccc4C(F)(F)F)c(C(C)=O)s3)c2cc1OC`, for which the inhibition came out at 4.69%.
Same read-out and setting: next, `O=C(Nc1ccc(Oc2ccc3[nH]c(NC(=O)c4ccccc4)nc3c2)cc1)Nc1cc(C(F)(F)F)ccc1F`: 3.11%; `c1ccc(Oc2ccc(Nc3ncc(-c4ccccc4)o3)cc2)cc1`: 1.51%; `Fc1ccc(-c2ncn(CCCN3CCOCC3)c2-c2ccncc2)cc1`: -0.45%.
The same measure, in the same setting: next, `CCS(=O)(=O)c1ccc(OC)c(Nc2ncc(-c3cccc(-c4ccccc4F)c3)o2)c1`: -0.68%; `Fc1ccc(-c2nc3n(c2-c2ccncc2)CCS3)cc1`: 4.36%.
Still for that read-out and setting: the value for `C[C@@H](Oc1cc(-n2cnc3ccc(OCC4CCN(C)CC4)cc32)sc1C(N)=O)c1ccccc1Cl` was 64.9%; that for `FC(F)(F)c1cccc(Nc2nccc(-c3cnn4nc(-c5ccccc5)ccc34)n2)c1` was 4.5%.

The target in the next assay is Serine/threonine-protein kinase Nek6 (Homo sapiens) (UniProt Q9HC98). As to conditions: at 0.1 µM.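 Also: values are the mean percent inhibition of NEK6.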
Sequence of Serine/threonine-protein kinase Nek6 (Homo sapiens) (Q9HC98 whole entry): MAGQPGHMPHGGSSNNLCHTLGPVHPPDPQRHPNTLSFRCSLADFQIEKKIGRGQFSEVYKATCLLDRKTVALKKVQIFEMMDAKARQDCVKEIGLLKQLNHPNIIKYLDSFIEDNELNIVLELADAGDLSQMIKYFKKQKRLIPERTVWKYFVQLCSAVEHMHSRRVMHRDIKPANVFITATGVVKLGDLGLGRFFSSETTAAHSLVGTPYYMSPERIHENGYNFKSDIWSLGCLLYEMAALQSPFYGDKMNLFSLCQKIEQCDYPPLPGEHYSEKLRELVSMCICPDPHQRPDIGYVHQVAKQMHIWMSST
Turning to `Fc1ccc(-c2c(-c3ccncc3)nc3n2CCS3)cc1`, the inhibition is -0.57%.
In the case of `C/C(Nc1ccc(S(N)(=O)=O)cc1)=C1/C(=O)Nc2ccccc21`, the inhibition is -4.26%.
On the same count and under the same terms, next, `C[C@@H](Oc1cc(-n2cnc3ccc(OC4CCN(C)CC4)cc32)sc1C(N)=O)c1ccccc1Cl`: -0.34%; `CCS(=O)(=O)c1ccc(OC)c(Nc2ncc(-c3ccccc3Cl)o2)c1`: 1.4%; `COc1cc(N2CCN(C(C)C)CC2)ccc1Nc1nc(Nc2ccc(F)cc2C(=O)NC[C@@H](O)CO)c2cc[nH]c2n1`: 1.82%.
As to `Cc1nnc(-c2ccc(C)c(-c3ccc(C(=O)NCc4ccc(Cl)cc4)cc3)c2)o1`, the inhibition came out at 3.46%.
As for `COc1ccc2ncn(-c3cc(O[C@H](C)c4ccccc4Cl)c(C(N)=O)s3)c2c1`, the inhibition stood at 0.15%.
On the same count and under the same terms, the value for `COc1cc(Nc2ncc3c(C)nc(-c4cccc(Oc5ccccc5)c4)n3n2)cc(OC)c1OC` was 2.7%.
On the same count and under the same terms, the value for `CN(C)CCCNc1nccc(-c2c(-c3ccc(F)cc3)nn3cc(C(F)(F)F)ccc23)n1` was 1.82%; that for `CS(=O)(=O)CCNCc1ccc(-c2ccc3ncnc(Nc4ccc(OCc5ccccc5)c(Br)c4)c3c2)o1` was 4.55%; that for `COc1cc2ncn(-c3cc(OCCc4ccccc4)c(C(N)=O)s3)c2cc1OC` was -0.94%.
On the same count and under the same terms, the value for `O=C(NCC1CC1)c1ccc(-c2cccc(C(=O)NC3CC3)c2)cc1` was 1.75%; that for `CN1CCN(CCCNc2nc3ccc(Oc4ccc(NC(=O)Nc5cc(C(F)(F)F)ccc5F)cc4)cc3[nH]2)CC1` was 3.67%; that for `CN(C)c1ccc2c(c1)/C(=C/Nc1ccc(S(N)(=O)=O)cc1)C(=O)N2` was 0.8%.
Regarding `Clc1ccc(CNc2nccc(-c3cnn4ncccc34)n2)cc1`, the inhibition worked out at 3.94%.
On to `COc1cccc(-n2cnc3c(N/N=C/c4ccncc4)ncnc32)c1`, for which the inhibition was 2.37%.
With `COc1ccc2cc(-c3c(-c4ccncc4)nc(-c4ccc([S+](C)[O-])cc4C)n3C)ccc2c1` (stereo not drawn), the inhibition amounted to 0.58%.
As to `c1ccc(-c2n[nH]cc2-c2ccnc(-c3ccc(OCCN4CCOCC4)cc3)c2)nc1`, the inhibition is -1.49%.
The same measure, in the same setting: the value for `COc1cc2ncn(-c3cc(OCc4cccs4)c(C(N)=O)s3)c2cc1OC` was 3.67%; that for `CNC(=O)c1cncc(/C=C/c2c(C)cccc2C)c1` was 1.65%.
The same measure, in the same setting: the value for `COc1cc(C)c(N(C)C(=O)CN(C)C)cc1Nc1nc(Nc2cccc(F)c2C(N)=O)c2cc[nH]c2n1` was 1.26%.
The same measure, in the same setting: next, `C#Cc1cccc(Nc2ncnc3ccc(OCCCCNCCS(C)(=O)=O)cc23)c1`: 3.67%.
For `COC(=O)Nc1nc2ccc(Sc3ccc(NC(=O)Nc4cc(C(F)(F)F)ccc4F)cc3)cc2[nH]1`, the inhibition worked out at 0.73%.
As for `CCc1nccc2c1nc(-c1nonc1N)n2CC`, the inhibition amounted to 0.37%.
Still for that read-out and setting: next, `COc1cc(Nc2ncc3c(C)nc(-c4cccc(C(F)(F)F)c4)n3n2)cc(OC)c1OC`: 4.4%; `O=C1Nc2ccc(I)cc2C1=Cc1cc(Br)c(O)c(Br)c1`: 1.35%.
The same measure, in the same setting: next, `COc1cc2ncn(-c3cc(OCc4ccccc4C(F)(F)F)c(C(C)=O)s3)c2cc1OC`: 1.95%.
Take `O=C(Nc1ccc(Oc2ccc3[nH]c(NC(=O)c4ccccc4)nc3c2)cc1)Nc1cc(C(F)(F)F)ccc1F`: the inhibition was 3.73%.
Consider `c1ccc(Oc2ccc(Nc3ncc(-c4ccccc4)o3)cc2)cc1`, for which the inhibition is -0.2%.
In the case of `Fc1ccc(-c2ncn(CCCN3CCOCC3)c2-c2ccncc2)cc1`, the inhibition amounted to 1.11%.
Regarding `CCS(=O)(=O)c1ccc(OC)c(Nc2ncc(-c3cccc(-c4ccccc4F)c3)o2)c1`, the inhibition came out at 1.36%.
Consider `Fc1ccc(-c2nc3n(c2-c2ccncc2)CCS3)cc1`, for which the inhibition amounted to 0.55%.
With `C[C@@H](Oc1cc(-n2cnc3ccc(OCC4CCN(C)CC4)cc32)sc1C(N)=O)c1ccccc1Cl`, the inhibition turned out to be 0.14%.
The same measure, in the same setting: the value for `FC(F)(F)c1cccc(Nc2nccc(-c3cnn4nc(-c5ccccc5)ccc34)n2)c1` was -0.41%.
